In PubChem BioAssay (EPA / NIEHS) one finds outcome and AC50 data, which are given here for 6 compounds.

Records with an inconclusive call do not appear. Activity calls are given as the source filed them. The calls were made as follows, unless noted: active = hit-call score of the fitted dose curve at least 0.9, where 1 is the maximum; inactive = score below 0.9.

Read-out in experiment [1]: Monocyte Chemoattractant Protein-1 (MCP1), CCL2 (gene 6347)
The experiment in a line: BSK_SAg_MCP1: BioMAP Diversity Plus: SAg Assay for Monocyte Chemoattractant Protein-1 (MCP1) Biomarker Activity (AID 2283090). The settings on record: primary human HUVEC with PBMC; actives raise or lower the signal. The gist of the method:
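MCP-1 levels in the endothelial–PBMC SAg co-culture were quantified by ELISA at 24 h post-dosing; both increases and decreases versus DMSO scored. Cytotoxicity monitored by SRB total protein in parallel cultures.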

Read-out in experiment [2]: E-selectin (Homo sapiens) (UniProt P16581)
The experiment can be described thus: BSK_SAg_Eselectin: BioMAP Diversity Plus: SAg Assay for Eselectin Biomarker Activity (AID 2283091). The conditions noted are these: primary human HUVEC with PBMC; actives raise or lower the signal. The method, boiled down: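 Primary human endothelial cells and peripheral blood mononuclear cells were co-cultured and exposed to chemical for 24 hours. E-selectin levels were then quantified by ELISA, with bidirectional curve fitting normalised to DMSO controls.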

Read-out in experiment [3]: Monokine induced gamma interferon (MIG), CXCL9 (gene 4283)
The experiment can be described thus: BSK_SAg_MIG: BioMAP Diversity Plus: SAg Assay for Monokine induced gamma interferon (MIG) Biomarker Activity (AID 2283092). The settings on record: primary human HUVEC with PBMC; actives raise or lower the signal. The method, boiled down: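 ELISA readout of MIG/CXCL9; primary human umbilical vein endothelial cells co-cultured with peripheral blood mononuclear cells; 24 h post-dose; gain/loss fit vs DMSO baseline.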

Experiment [4] can be described thus: BSK_SAg_PBMCCytotoxicity: PBMC Cytotoxicity Assessment in the BioMAP Diversity Plus: SAg Assay (AID 2283093).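 Also: PBMC viability measured as Alamar Blue reduction fluorescence at 546/580 nm; fitted both ways against DMSO so a hit may be loss or gain of signal.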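 As to AC50: PBMC superantigen activated with SEB plus TSST-1 one hour after compound addition.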 The conditions noted are these: primary human HUVEC with PBMC. The method, boiled down:
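HUVEC/PBMC co-culture; PBMC exposed to chemical 1 h before SEB and TSST-1 activation (20 ng/mL each), incubated 90 h, then Alamar Blue 6 h, fluorescence 546/580 nm. Bidirectional fit versus DMSO baseline.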

Read-out in experiment [5]: Interleukin-8 (IL8), CXCL8 (gene 3576)
The experiment can be described thus: BSK_SAg_IL8: BioMAP Diversity Plus: SAg Assay for Interleukin-8 (IL8) Biomarker Activity (AID 2283094). The settings on record: primary human HUVEC with PBMC; actives raise or lower the signal. The method, boiled down: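 Human umbilical vein endothelial cells co-cultured with PBMC, stimulated with superantigen; IL-8 measured by ELISA 24 h after chemical dosing. Bidirectional fitting versus DMSO; SRB staining in parallel cultures tracks cytotoxicity.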

Experiment [6] in a line: BSK_SAg_Proliferation: Cell Proliferation Assessment in the BioMAP Diversity Plus: SAg Assay (AID 2283095). The conditions noted are these: primary human HUVEC with PBMC. The gist of the method:
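Human umbilical vein endothelial cells co-cultured with PBMC; sulforhodamine B total-protein staining (0.1% SRB after 10% TCA fixation, absorbance 560 nm) at 96 h in sub-confluent culture. Fitted bidirectionally against DMSO.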

The nature of experiment [7]: BSK_SAg_SRB: Viability Assessment in the BioMAP Diversity Plus: SAg Assay (AID 2283096).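 Also: cells read one day after compound addition; hits may be either gain or loss of signal compared with DMSO.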 The conditions noted are these: primary human HUVEC with PBMC. The gist of the method: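 Human umbilical vein endothelial cells co-cultured with PBMC, read 24 h after compound dosing. Total protein measured by sulforhodamine B staining (0.1% SRB after 10% TCA fixation, absorbance 560 nm); bidirectional fit versus DMSO baseline.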

Experiment [8] has as its target Cytochrome P450 3A4 (Homo sapiens) (UniProt P08684). The experiment in a line: NVS_ADME_hCYP3A4: NovaScreen (NVS) CYP450-related Enzyme Activity (ADME) Assay for human CYP3A4 (AID 2283110; active = hit-call score of the fitted dose curve at least 0.9, where 1 is the maximum). The method, boiled down: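 Cell-free recombinant enzyme expressed in insect cells; fluorescent substrate turnover read after 0.33 h, acetonitrile as negative control. Primary screen in duplicate at 10 uM, actives then tested in concentration series.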

Experiment [9] concerns the target Cytochrome P450 2C19 (Homo sapiens) (UniProt P33261). The experiment in a line: NVS_ADME_hCYP2C19: NovaScreen (NVS) CYP450-related Enzyme Activity (ADME) Assay for human CYP2C19 (AID 2283113; active = hit-call score of the fitted dose curve at least 0.9, where 1 is the maximum;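 as to AC50: potency for inhibition seen as loss of fluorescent signal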). The gist of the method: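 Chemicals first screened in duplicate at 10 uM against recombinant human enzyme produced in insect cells; confirmed actives then run as concentration series. Fluorogenic substrate turnover read by fluorescence after 1 h, normalised to acetonitrile.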

Experiment [10] concerns the target human CYP2D6, CYP2D6 (gene 1565) (UniProt P10635). The experiment in a line: NVS_ADME_hCYP2D6: NovaScreen (NVS) CYP450-related Enzyme Activity (ADME) Assay for human CYP2D6 (AID 2283107; active = hit-call score of the fitted dose curve at least 0.9, where 1 is the maximum). The gist of the method: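 Compounds were first tested in duplicate at 10 uM against recombinant enzyme produced in insect cells, with substrate turnover measured by fluorescence after 1 hour. Decreased signal, referenced to acetonitrile vehicle, was taken as reduced enzyme activity. Active chemicals went on to concentration-response testing.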

Experiment [11] has as its target human CYP2C9, CYP2C9 (gene 1559) (UniProt P11712). The experiment can be described thus: NVS_ADME_hCYP2C9: NovaScreen (NVS) CYP450-related Enzyme Activity (ADME) Assay for human CYP2C9 (AID 2283108; active = hit-call score of the fitted dose curve at least 0.9, where 1 is the maximum). The method, boiled down:
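Recombinant human CYP2C9 expressed in SF9 cells, fluorogenic substrate, fluorescence read 0.75 h after dosing. Chemicals first run in duplicate at 10 uM, with actives followed in concentration series; loss of signal versus acetonitrile baseline.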

Experiment [12] addresses human CYP1A1, CYP1A1 (gene 1543) (UniProt P04798). The experiment can be described thus: NVS_ADME_hCYP1A1: NovaScreen (NVS) CYP450-related Enzyme Activity (ADME) Assay for human CYP1A1 (AID 2283100; active = hit-call score of the fitted dose curve at least 0.9, where 1 is the maximum). The method, boiled down:
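Compounds first went through duplicate single-concentration testing at 10 uM against purified CYP1A1. Those passing a threshold such as 30% inhibition entered singleton dose-response, highest concentration 20 uM. Signal was fluorescence measured after 1 hour.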

In experiment [13] the target is human CYP1A2, CYP1A2 (gene 1544) (UniProt P05177). The experiment in a line: NVS_ADME_hCYP1A2: NovaScreen (NVS) CYP450-related Enzyme Activity (ADME) Assay for human CYP1A2 (AID 2283102; active = hit-call score of the fitted dose curve at least 0.9, where 1 is the maximum). The method, boiled down: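 Compounds were tested at 10 uM in duplicate against recombinant CYP1A2 produced in insect cells. Enzyme activity was measured by fluorescence 0.5 h after dosing, with loss of signal versus acetonitrile control. Active compounds were re-tested in concentration series.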
human CYP1A2, CYP1A2 (gene 1544), sequence (P05177 whole entry, looked up): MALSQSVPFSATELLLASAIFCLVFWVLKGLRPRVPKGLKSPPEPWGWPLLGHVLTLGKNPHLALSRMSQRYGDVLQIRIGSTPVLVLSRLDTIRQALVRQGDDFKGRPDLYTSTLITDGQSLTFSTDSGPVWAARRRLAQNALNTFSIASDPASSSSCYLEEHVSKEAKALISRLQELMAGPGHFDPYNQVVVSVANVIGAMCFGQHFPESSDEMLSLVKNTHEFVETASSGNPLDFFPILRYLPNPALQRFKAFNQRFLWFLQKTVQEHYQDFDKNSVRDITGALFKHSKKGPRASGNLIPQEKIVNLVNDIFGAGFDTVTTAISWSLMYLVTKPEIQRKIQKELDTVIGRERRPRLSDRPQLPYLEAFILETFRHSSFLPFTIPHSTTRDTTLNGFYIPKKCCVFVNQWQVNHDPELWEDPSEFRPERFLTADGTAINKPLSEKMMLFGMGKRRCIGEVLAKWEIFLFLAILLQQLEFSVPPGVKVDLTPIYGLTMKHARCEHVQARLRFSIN

In experiment [14] the target is Cytochrome P450 2C18 (Homo sapiens) (UniProt P33260). The experiment can be described thus: NVS_ADME_hCYP2C18: NovaScreen (NVS) CYP450-related Enzyme Activity (ADME) Assay for human CYP2C18 (AID 2283103). The gist of the method: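 Cell-free recombinant human CYP2C18 with fluorogenic substrate; fluorescence intensity read 0.5 h after dosing. Single-point screen at 10 uM in duplicate, then concentration-response up to 20 uM; loss of signal fitted against acetonitrile baseline.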
Cytochrome P450 2C18 (Homo sapiens), sequence (P33260 whole entry, looked up): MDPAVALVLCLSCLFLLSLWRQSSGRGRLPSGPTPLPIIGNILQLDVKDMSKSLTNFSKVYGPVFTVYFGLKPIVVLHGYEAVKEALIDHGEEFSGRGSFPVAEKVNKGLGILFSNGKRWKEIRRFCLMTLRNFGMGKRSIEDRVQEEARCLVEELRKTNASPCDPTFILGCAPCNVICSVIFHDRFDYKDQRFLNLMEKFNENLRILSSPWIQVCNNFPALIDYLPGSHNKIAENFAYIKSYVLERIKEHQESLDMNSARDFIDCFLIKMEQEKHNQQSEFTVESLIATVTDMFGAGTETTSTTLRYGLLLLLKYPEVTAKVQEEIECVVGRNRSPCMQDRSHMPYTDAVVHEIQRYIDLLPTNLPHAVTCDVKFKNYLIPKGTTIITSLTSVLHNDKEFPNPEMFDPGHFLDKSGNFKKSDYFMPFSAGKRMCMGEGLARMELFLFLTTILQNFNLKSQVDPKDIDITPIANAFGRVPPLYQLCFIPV

In experiment [15] the target is human CYP19A1, CYP19A1 (gene 1588) (UniProt P11511). The experiment can be described thus: NVS_ADME_hCYP19A1: NovaScreen (NVS) CYP450-related Enzyme Activity (ADME) Assay for human CYP19A1 (AID 2283098; active = hit-call score of the fitted dose curve at least 0.9, where 1 is the maximum). The gist of the method: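 Recombinant enzyme in a cell-free format, read 0.5 h after dosing by fluorescence from a fluorogenic substrate. Loss of signal was fitted against acetonitrile as baseline. Primary screen in duplicate at 10 uM, actives then tested in concentration series.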
human CYP19A1, CYP19A1 (gene 1588), sequence (P11511 whole entry, looked up): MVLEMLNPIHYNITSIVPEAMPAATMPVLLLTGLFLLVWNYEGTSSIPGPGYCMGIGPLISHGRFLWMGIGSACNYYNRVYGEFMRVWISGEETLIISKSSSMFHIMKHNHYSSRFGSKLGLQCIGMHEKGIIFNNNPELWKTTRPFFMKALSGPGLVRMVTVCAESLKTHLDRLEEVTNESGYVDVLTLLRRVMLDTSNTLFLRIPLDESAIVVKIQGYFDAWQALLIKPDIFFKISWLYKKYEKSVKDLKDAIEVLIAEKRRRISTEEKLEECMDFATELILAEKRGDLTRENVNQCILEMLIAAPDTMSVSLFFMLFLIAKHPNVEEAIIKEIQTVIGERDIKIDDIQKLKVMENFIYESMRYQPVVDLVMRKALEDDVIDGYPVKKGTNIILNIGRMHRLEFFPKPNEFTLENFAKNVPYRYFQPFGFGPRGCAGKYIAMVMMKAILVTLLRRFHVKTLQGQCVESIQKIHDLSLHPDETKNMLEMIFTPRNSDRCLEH

Experiment [16] deals with human CYP2B6, CYP2B6 (gene 1555) (UniProt P20813). The experiment in a line: NVS_ADME_hCYP2B6: NovaScreen (NVS) CYP450-related Enzyme Activity (ADME) Assay for human CYP2B6 (AID 2283101; active = hit-call score of the fitted dose curve at least 0.9, where 1 is the maximum). The gist of the method: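 Fluorescence-based enzyme activity of recombinant human CYP2B6, measured 1 h post-dose against acetonitrile vehicle baseline. Screened at a single concentration of 10 uM in duplicate before concentration-response follow-up.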
human CYP2B6, CYP2B6 (gene 1555), sequence (P20813 whole entry, looked up): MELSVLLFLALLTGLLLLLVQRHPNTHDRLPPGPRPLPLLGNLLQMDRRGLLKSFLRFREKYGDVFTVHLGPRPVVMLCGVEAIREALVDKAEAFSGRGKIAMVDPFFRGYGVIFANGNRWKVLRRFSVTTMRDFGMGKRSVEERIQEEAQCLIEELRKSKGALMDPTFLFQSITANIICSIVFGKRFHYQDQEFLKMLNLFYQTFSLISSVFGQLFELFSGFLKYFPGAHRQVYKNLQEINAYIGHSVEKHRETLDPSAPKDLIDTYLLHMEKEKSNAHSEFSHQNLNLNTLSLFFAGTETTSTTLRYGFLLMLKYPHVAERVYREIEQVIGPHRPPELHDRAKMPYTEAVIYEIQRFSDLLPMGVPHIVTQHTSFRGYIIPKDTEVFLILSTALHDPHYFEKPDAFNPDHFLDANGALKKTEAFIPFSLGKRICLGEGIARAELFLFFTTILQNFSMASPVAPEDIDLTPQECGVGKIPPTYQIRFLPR

Experiment [17] deals with human CYP2J2, CYP2J2 (gene 1573) (UniProt P51589). The experiment can be described thus: NVS_ADME_hCYP2J2: NovaScreen (NVS) CYP450-related Enzyme Activity (ADME) Assay for human CYP2J2 (AID 2283106; active = hit-call score of the fitted dose curve at least 0.9, where 1 is the maximum). The gist of the method: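 Cell-free assay of recombinant CYP2J2 with a fluorogenic substrate, read 1 h after dosing; loss of signal versus acetonitrile. Primary screen at 10 uM in duplicate, then concentration-response up to 20 uM for chemicals passing threshold (e.g., 30% inhibition).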

human CYP1A1, CYP1A1 (gene 1543), sequence (P04798 whole entry, looked up): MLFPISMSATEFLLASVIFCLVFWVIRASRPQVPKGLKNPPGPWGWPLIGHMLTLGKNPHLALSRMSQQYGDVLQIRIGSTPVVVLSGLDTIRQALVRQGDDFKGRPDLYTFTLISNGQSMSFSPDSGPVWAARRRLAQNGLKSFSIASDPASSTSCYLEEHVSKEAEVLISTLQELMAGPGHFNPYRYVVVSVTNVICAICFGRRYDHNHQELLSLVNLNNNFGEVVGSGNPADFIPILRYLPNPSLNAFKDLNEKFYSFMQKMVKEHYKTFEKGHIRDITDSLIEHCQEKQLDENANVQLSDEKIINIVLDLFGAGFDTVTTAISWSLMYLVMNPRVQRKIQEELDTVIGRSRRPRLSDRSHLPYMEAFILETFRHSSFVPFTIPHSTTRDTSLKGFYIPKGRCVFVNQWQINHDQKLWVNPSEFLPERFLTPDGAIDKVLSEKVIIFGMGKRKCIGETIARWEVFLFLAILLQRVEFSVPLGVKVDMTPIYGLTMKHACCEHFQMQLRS
E-selectin (Homo sapiens), sequence (P16581 whole entry, looked up): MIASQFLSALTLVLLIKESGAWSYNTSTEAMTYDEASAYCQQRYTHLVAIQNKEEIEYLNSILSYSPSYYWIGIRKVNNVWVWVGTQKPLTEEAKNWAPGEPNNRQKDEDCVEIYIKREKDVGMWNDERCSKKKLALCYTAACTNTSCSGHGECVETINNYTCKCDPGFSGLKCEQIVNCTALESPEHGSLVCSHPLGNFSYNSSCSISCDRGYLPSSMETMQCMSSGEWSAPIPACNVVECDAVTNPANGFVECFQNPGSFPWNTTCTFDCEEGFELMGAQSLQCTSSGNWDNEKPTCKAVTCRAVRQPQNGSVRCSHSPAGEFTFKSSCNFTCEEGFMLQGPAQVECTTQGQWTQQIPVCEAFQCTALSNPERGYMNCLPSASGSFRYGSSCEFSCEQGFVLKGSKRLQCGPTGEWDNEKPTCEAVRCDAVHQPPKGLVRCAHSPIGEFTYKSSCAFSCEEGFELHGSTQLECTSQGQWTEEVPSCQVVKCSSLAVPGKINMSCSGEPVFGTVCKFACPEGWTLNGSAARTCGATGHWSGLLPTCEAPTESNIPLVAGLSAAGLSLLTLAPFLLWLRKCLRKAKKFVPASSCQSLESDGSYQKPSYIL
human CYP2C9, CYP2C9 (gene 1559), sequence (P11712 whole entry, looked up): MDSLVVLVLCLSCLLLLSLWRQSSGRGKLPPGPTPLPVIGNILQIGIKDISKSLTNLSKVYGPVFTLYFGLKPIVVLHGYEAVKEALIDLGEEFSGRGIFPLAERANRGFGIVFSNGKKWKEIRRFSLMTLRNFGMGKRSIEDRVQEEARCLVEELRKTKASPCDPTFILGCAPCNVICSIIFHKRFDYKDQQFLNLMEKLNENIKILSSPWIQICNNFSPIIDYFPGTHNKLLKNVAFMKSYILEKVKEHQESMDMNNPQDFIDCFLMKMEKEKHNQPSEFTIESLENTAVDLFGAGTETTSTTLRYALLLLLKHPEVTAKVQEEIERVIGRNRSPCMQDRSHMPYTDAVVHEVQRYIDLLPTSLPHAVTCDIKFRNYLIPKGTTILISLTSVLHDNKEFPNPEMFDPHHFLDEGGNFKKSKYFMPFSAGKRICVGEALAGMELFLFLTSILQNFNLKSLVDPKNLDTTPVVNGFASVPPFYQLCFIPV
Cytochrome P450 3A4 (Homo sapiens), sequence (P08684 whole entry, looked up): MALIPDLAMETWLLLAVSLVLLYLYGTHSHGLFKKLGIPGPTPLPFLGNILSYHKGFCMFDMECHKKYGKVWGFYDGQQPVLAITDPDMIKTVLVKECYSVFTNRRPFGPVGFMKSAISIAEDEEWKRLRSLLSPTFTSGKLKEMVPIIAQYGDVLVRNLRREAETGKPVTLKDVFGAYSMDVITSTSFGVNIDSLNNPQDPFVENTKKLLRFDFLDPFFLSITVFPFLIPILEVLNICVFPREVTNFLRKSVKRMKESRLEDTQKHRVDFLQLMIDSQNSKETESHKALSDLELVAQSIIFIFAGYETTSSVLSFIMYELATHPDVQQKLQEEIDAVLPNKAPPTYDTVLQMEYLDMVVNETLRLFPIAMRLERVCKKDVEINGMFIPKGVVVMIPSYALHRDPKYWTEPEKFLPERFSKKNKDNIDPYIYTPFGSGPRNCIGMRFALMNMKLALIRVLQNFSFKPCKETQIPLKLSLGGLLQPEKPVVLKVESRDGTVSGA
human CYP2D6, CYP2D6 (gene 1565), sequence (P10635 whole entry, looked up): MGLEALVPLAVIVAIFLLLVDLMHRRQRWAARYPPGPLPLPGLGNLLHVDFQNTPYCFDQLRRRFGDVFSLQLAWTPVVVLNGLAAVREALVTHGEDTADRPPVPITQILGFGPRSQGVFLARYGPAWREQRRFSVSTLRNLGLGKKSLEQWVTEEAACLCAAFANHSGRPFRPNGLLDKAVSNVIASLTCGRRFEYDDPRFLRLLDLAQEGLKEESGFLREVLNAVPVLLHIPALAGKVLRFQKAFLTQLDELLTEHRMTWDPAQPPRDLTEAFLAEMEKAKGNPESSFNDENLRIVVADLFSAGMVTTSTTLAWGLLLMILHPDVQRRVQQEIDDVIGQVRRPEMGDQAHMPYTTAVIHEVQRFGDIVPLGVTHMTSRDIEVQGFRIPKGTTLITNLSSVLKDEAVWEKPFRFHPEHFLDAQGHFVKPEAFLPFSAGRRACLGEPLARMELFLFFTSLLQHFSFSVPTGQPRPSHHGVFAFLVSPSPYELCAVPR

Turning to `O=C(O)c1nc(Cl)ccc1Cl`, the result in [1], in experiment [2], in [3], in experiment [4], in experiment [5] and in experiment [6] was inactive. Moreover, the result in experiment [7], in experiment [8] and in experiment [9] was inactive.

Turning to `C=CCC1=C(C)[C@@H](OC(=O)[C@@H]2[C@@H](C=C(C)C)C2(C)C)CC1=O`, the AC50 (usually the concentration at which the activity in the assay is half-maximal) was 33.2 µM (active) in experiment [1]; 27.4 µM (active) in experiment [2]; 38.9 µM (active) in experiment [3]; 32.4 µM (active) in experiment [4]; 25.3 µM (active) in [5]; 33.8 µM (active) in experiment [6]. For the same compound, the AC50 in [10] was 10 µM (active); in experiment [11], 5.73 µM (active); in experiment [9], 6.39 µM (active).

`CCOC(=O)C(Cl)Cc1cc(-n2nc(C)n(C(F)F)c2=O)c(F)cc1Cl` (configuration not stated): the result in experiment [1], in [2], in experiment [3], in experiment [4], in experiment [5] and in experiment [13] was inactive. The compound was classed as inactive in experiment [14]. The AC50 in experiment [6] is 21.2 µM (active); in experiment [12], 5.46 µM (active); in experiment [9], 10 µM (active).

In the case of `CNC(=S)S`, the result in [1], in [3], in [5], in [15], in experiment [13] and in experiment [14] was inactive. Besides, the outcome in [11] was inactive. The half-maximal activity concentration (AC50) was 27.5 µM (active) in experiment [2], 14.7 µM (active) in experiment [4], 11.9 µM (active) in experiment [6] and 7.58 µM (active) in [9].

`N#CC(CCc1ccc(Cl)cc1)(Cn1cncn1)c1ccccc1` (configuration not stated): the outcome in experiment [1], in experiment [2], in experiment [3], in experiment [4], in experiment [5] and in experiment [15] was inactive. Further, the compound was called inactive in experiment [12]. Further, the AC50 is 8.6 µM (active) in experiment [6]; 0.429 µM (active) in experiment [16]; 0.428 µM (active) in experiment [14]; 1.14 µM (active) in experiment [11]; 4.35 µM (active) in experiment [8]; 0.191 µM (active) in [9].

On to `O=C(Nc1ccccc1)Nc1ccnc(Cl)c1`, for which the outcome in experiment [1], in experiment [3], in experiment [4] and in experiment [15] was inactive. Moreover, the half-maximal activity concentration (AC50) is 14.2 µM (active) in experiment [2]; 20 µM (active) in experiment [5]; 33.5 µM (active) in experiment [6]; 9.34 µM (active) in [12]; 2.15 µM (active) in experiment [17]; 2.46 µM (active) in experiment [11].
